Test results as given in PubChem BioAssay AID2685 (National Center for Advancing Translational Sciences (NCATS), 2010).
The whole screen tested about 320,000 compounds, of which about 2,100 (0.66%) were called active. Roughly 53% stayed inconclusive and do not appear here. This is one part of a sample in which actives are shown more often than they occur. Calls follow the shape of the dose curve; as a rule, active = well fitted inhibition curve with a large enough effect in the signal ratio, with a control signal flat (not every such curve was filed as active); inconclusive = small, poorly fitted or top-dose-only effect, or effect the other way, or a change in a side signal; inactive = flat fitted curve, though single readings scatter; the % refers to the signal ratio.

assay: qHTS Assay for Lipid Storage Modulators in Drosophila S3 Cells; conditions: BODIPY lipid droplet fluorescence, 18-24 h, cells fed with added oleic acid; cell number change: measured here: cell count max response; series mostly up to 46.1 µM;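 as to cell number change: cells counted by Cell Tracker Red CMTPX staining in the red channel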
Outline: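 Drosophila S3 cells loaded with oleic acid (400 uM, as added) and compounds at several concentrations; lipid droplets imaged by 488-nm laser-scanning cytometry, 500–530 nm intensity and object ratio to cell channel. Percent activity normalized to 20 uM Triacsin C.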
Potency is read from the fitted curve at half-maximal effect.

SMILES	Potency	cell number change [%]
Cc1c(N)cccc1N	inactive	16.6
Cc1cccc(NC(=O)c2c(C)nc3ccccn23)c1	inactive	6.85
CCCCN(C(=O)C1CC(=O)N(Cc2ccc(C)cc2)C1)c1c(N)n(CCCC)c(=O)[nH]c1=O (configuration not stated)	inactive	2.26
COC(=O)Cn1nc(-c2ccc(C)cc2)c2ccccc2c1=O	inactive	9.56
O=S(=O)(NC1CC1)c1ccc(S(=O)(=O)N2CCC3(CC2)OCCO3)cc1	inactive	0.569
CSc1ncccc1C(=O)Nc1cccc(S(=O)(=O)N2CCCCC2)c1	16.4 µM (active)	0.775
CCOC(=O)c1ccc(N(CC(=O)NC2CCCCC2)C(=O)CNC(=O)c2ccco2)cc1	inactive	11.2
CCc1ccc(C(=O)c2oc3nc(C)cc(C)c3c2N)cc1	25.9 µM (active)	-19.5
CCOC(=O)N1CCC(N(CCN(C)C)C(=S)Nc2ccccc2OC)CC1	inactive	7.57
O=C(Nc1cccc(-n2cnnn2)c1)c1cccc(Cl)c1	14.6 µM (active)	-16
O=C(COC(=O)C1CCCN1C(=O)c1cccs1)Nc1ccc2c(c1)OCO2 (configuration not stated)	inactive	11.1
CCOc1ccc(NC(=O)CCC(=O)NNC(=O)Nc2ccc(Cl)cc2)cc1	inactive	10.6
O=C(Nc1ccc(S(=O)(=O)N2CCCCC2)cc1)c1ccc(CN2CCc3ccccc3C2)cc1	18.4 µM (active)	-10.9
CCC1CN(C(=O)N2CCC(C(=O)NCCc3ccc(OC)c(OC)c3)CC2)c2ccccc2O1 (configuration not stated)	inactive	5.9
COc1ccc(C(=O)N2CCN(c3ccccc3)CC2)cc1S(=O)(=O)N1CCOCC1	3.26 µM (active)	0.901
O=C(Cn1c2ccccc2c2nc3n(c(=O)c21)CCS3)Nc1ccccc1C(F)(F)F	inactive	-11.3
O=C(O)c1cc2[nH]c3c(c2cc1Cl)CCCC3	4.11 µM (active)	-7.3
COc1ccc(CNC(=O)CCNS(=O)(=O)c2ccc3c(c2)oc(=O)n3C)cc1	inactive	
CCN1CCN(Cc2c(C)[nH]c3ccc(OC)cc3c2=O)CC1	inactive	9.98
COc1ccc(CNC(=O)COC(=O)c2cc3ccccc3o2)cc1	inactive	
O=C(O)C(C(O)c1ccc([N+](=O)[O-])cc1)[n+]1ccccc1 (configuration not stated)	inactive	27.3
c1ccc(CN2CCOCCOCCOCC2)cc1	inactive	-1.02
Cc1ccc(NC(=O)Nc2nc3ccc(S(C)(=O)=O)cc3s2)cc1	inactive	0.9

SMILES	Potency	cell number change [%]
CC1CCN(c2ccccc2NC(=O)c2ccc([N+](=O)[O-])o2)CC1	inactive	8.97
COCCn1c(-c2ccccc2)nc(=S)c2c1CC(C)(C)OC2	inactive	
COc1ccc(C(=O)N/N=c2\oc3ccccc3cc2C(=O)NCc2ccccc2)cc1	inactive	2.22
COc1ccc(-n2nnc3c(=O)n(CC(=O)N4CCCCC4)cnc32)cc1	inactive	
CC(=O)NC1(C(F)(F)F)C(=O)Nc2c1c(=O)n(C)c(=O)n2C (configuration not stated)	inactive	-13.1
CC(C)C(OC(=O)CCC(=O)Nc1nccs1)C(=O)NC1CCCCC1 (configuration not stated)	inactive	7.34
CCN(/C=N/S(=O)(=O)c1ccc(Cl)cc1)CC	inactive	6.24
CC(=O)Nc1ccc(S(=O)(=O)NC(CC(=O)NC2CCCCC2C)C(C)C)cc1 (configuration not stated)	inactive	
CCC(OC(=O)c1nsc(Cl)c1Cl)C(=O)NCc1cccs1 (configuration not stated)	inactive	3.99
CC[N+]1=C(C)C(C)(C)c2cc(C)ccc21	0.231 µM (active)	-16.1
O=C(Nc1ccccc1)c1ccc(NCCc2ccccc2)c([N+](=O)[O-])c1	inactive	-13.2
CCN(CC)c1ccc(/C=C2/C(=O)ON=C2C)cc1	9.2 µM (active)	-20.6
O=S(=O)(c1ccc(Br)cc1)c1nc(-c2ccccc2)oc1NCCN1CCOCC1	inactive	2.89
CC(NC(=O)CCC(=O)NC(C)C1COc2ccccc2O1)C1COc2ccccc2O1 (configuration not stated)	inactive	-1.04
COc1ccc(-c2[nH]ncc2CN(C)C(C)c2cccs2)c(F)c1 (configuration not stated)	inactive	8.77
C=CCn1c(=O)c(C(=O)Nc2ccccc2O)c(O)c2ccccc21	inactive	3.13
COc1ccccc1CNC(=O)C1CCN(S(=O)(=O)c2ccc(N3CCCC3=O)cc2)CC1	inactive	16.5
Nc1nnc(SCC(=O)Nc2ccc(Cl)c(C(=O)O)c2)s1	inactive	-0.289
CCOC(=O)c1c(C)[nH]c(C=C2C(=O)CCCC2=O)c1O	inactive	-4.56
Nc1ncc2c(n1)CCN(c1ccc([N+](=O)[O-])cc1)C2	23.1 µM (active)	-20.7
CCN1c2ccccc2S(=O)(=O)c2ccccc21	1.84 µM (active)	-15.5
CCn1c(C)[n+](CC)c2ccc(S(=O)(=O)N(C)C)cc21	inactive	4.86
CCOc1ccc2nc(N3C(=O)/C(=C/c4ccccc4)NC3=S)sc2c1	9.2 µM (active)	-2.65

SMILES	Potency	cell number change [%]
CC1CCN(C(=O)c2[nH]cnc2C(=O)NCC(=O)OCc2ccccc2)CC1	inactive	12.3
Cc1cc(Oc2ccccc2)nc(NCc2ccccc2)n1	inactive	-8.62
CCOC(=O)C1CCN(C(=O)Cn2cc(C(=O)C3CC3)c3ccccc32)CC1	inactive	3.64
O=C(CSc1nc2ccccc2nc1N1CCCC1)Nc1ccc(F)cc1	inactive	7.49
CCOC(=O)C1CCN(C(c2cccc(F)c2)c2sc3nc(C)nn3c2O)CC1 (configuration not stated)	inactive	9.03
O=S(=O)(Nc1ccc2nc(N3CCOCC3)sc2c1)c1ccc(Cl)cc1	inactive	-15.7
N=c1c(C(=O)NCC2CCCO2)cc2c(=O)n3ccccc3nc2n1C1CCCCC1 (configuration not stated)	inactive	-7.39
COC(=O)c1ccc(C2c3[nH]c4ccccc4c3C[C@H]3C(=O)N(C4CC4)CC(=O)N23)cc1 (some centres not stated)	inactive	-1.73
O=S(=O)(c1ccc(F)cc1)N1CCCN(Cc2c(F)cccc2F)CC1	inactive	
C=CCn1c(CCNC(=O)c2ccco2)nc2ccccc21	inactive	8.97
COc1ccc(NC(=O)CN(C)C(=O)c2cn(-c3ccccc3)nc2-c2ccc(F)cc2)cc1	inactive	-10.6
COc1ccc(S(=O)(=O)N(C)c2ccc(C(=O)N3CCCC3)cc2)cc1OC	0.326 µM (active)	-7.14
CC(C(=O)NC1CCCC1)N(C(=O)Cn1nnc(-c2ccc(F)cc2)n1)c1ccccc1F (configuration not stated)	inactive	-1.32
COc1ccc(NC(=O)c2cccc(N3C(=O)C4C5C=CC(C6CC56)C4C3=O)c2)cc1 (configuration not stated)	inactive	8.84
O=C(c1cccc(Br)c1)N1CCCc2ccccc21	0.82 µM (active)	-21.4
COc1ccccc1NS(=O)(=O)c1ccc(C(=O)NCC(c2ccco2)N(C)C)cc1 (configuration not stated)	inactive	-9.2
COc1ccc(-n2nc(C(=O)NCC(=O)N(C)Cc3ccccc3)c3ccccc3c2=O)c(OC)c1	inactive	9.58
Oc1ccccc1-n1c(-c2ccccc2)ccc1-c1ccccc1	2.06 µM (active)	-6.63
Cc1ccc(S(=O)(=O)N2CCC(C(=O)Nc3ccccc3N3CCCC3)CC2)cc1	inactive	
Cc1cc(C(=O)NC2CCCCC2)c(C)n1-c1ccc(F)cc1	inactive	2.04
O=C(N1CCCCC1)C12CC3CC(CC(C3)C1)C2	inactive	-0.102
CC(=O)N1CCc2c(sc(NC(=O)Cc3ccc(F)cc3)c2C#N)C1	inactive	7.34
O=C(Nc1ccccc1)c1cccc(N2C(=O)C3C4C=CC(C5CC45)C3C2=O)c1 (configuration not stated)	16.4 µM (active)	-4.48

SMILES	Potency	cell number change [%]
O=C(COC(=O)c1cc(-c2ccccc2)nc2ccccc12)Nc1ccc2c(c1)OCO2	inactive	2.4
Nc1cc([N+](=O)[O-])ccc1Nc1ccc(O)cc1	inactive	-13.9
CC(=O)NCCn1c(SCC#N)nc2ccccc2c1=O	inactive	8.06
Cc1ccc(Nc2cnn(C34CC5CC(CC(CC(=O)O)(C5)C3)C4)c(=O)c2Cl)c(Cl)c1	inactive	5.36
COC(=O)Cn1c(=NC(=O)c2cc(OC)cc(OC)c2)sc2cc(OC)ccc21	inactive	-0.279
Nc1ncc(-c2nnnn2-c2ccc(Cl)cc2)c(-c2ccc(Cl)cc2)n1	inactive	22.6
CCN1CCN(CCNC(=O)c2ccc(CS(=O)c3ccc(Cl)cc3)o2)CC1 (configuration not stated)	inactive	
O=C(Nc1ccccc1N1CCOCC1)c1ccc([N+](=O)[O-])o1	inactive	-0.54
COc1cccc(NC(=O)C2CC(=O)n3cnnc3S2)c1 (configuration not stated)	inactive	-29
CNC(=O)C(=O)Nc1nc(C23CC4CC(CC(C4)C2)C3)cs1	inactive	
O=C(Nc1ccccc1N1CCN(C(=O)c2ccccc2)CC1)c1cccc(Cl)c1	inactive	-6.81
Cc1ccc(C2=NOC(=O)/C2=C\C=C\c2ccccc2)cc1	4.61 µM (active)	-25.2
O=C(CNC(c1ccccc1)c1ccccc1)NCc1ccccc1Cl	inactive	11.7
COC(=O)c1ccc(-c2c(-c3ccccc3)ncc3cc(F)ccc23)cc1	inactive	-9.19
Cc1ccccc1NC(=O)CCc1nnc2ccc(N3CCC4(CC3)OCCO4)nn12	inactive	15.5
O=C(CN1C(=O)CSC1=O)Nc1ccc(N2CCOCC2)cc1	20.6 µM (active)	
O=C(O)Cc1sc(Nc2cccc3ccccc23)nc1-c1ccc(Cl)cc1	inactive	13.4
Cc1cccc(OCCC(=O)OCC(=O)N2CCc3ccccc32)c1	inactive	16.2
CCOC(=O)C1=C(CN2CCSCC2)NC(=O)NC1c1cccc([N+](=O)[O-])c1 (configuration not stated)	inactive	-8.36
CCOc1ccc(S(=O)(=O)N2CCC(C(=O)N3CCN(c4ccccc4)CC3)CC2)cc1	inactive	-5.41
O=C1Nc2ccc(Cl)cc2C(C#CC2CC2)(C(F)(F)F)O1 (configuration not stated)	9.2 µM (active)	-25.6
O=C(NCC1CC1)c1ccc2c(c1)S(=O)(=O)c1cc(Cl)ccc1C2=O	inactive	7
